Our source for the binding signal values is paper PMC11006913.

Assay in all cases: PBM; 200 nM protein, PBS
What all share (conditions): dsDNA, one strand shown

For experiment [1], the target named is T1, SIX6 (Homo sapiens, UniProt O95475 114-200, L167I).
T1 sequence: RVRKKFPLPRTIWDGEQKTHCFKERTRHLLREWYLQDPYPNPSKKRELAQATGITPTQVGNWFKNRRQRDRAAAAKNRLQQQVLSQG

Experiment [2] has as its target T2, SIX6 (Homo sapiens, UniProt O95475 114-200, L143V).
T2 sequence: T1 sequence with L30V, I54L

In experiment [3] the target is T3, SIX6 (Homo sapiens, UniProt O95475 114-200, H141N).
T3 sequence: T1 sequence with H28N, I54L

Experiment [4] has as its target T4, SIX6 (Homo sapiens, UniProt O95475 114-200, T165P).
T4 sequence: T1 sequence with T52P, I54L

Experiment [5] deals with T5, SIX6 (Homo sapiens, UniProt O95475 114-200, L167M).
T5 sequence: T1 sequence with I54M

Experiment [6] has as its target T6, SIX6 (Homo sapiens, UniProt O95475 114-200, L143M).
T6 sequence: T1 sequence with L30M, I54L

The target in experiment [7] is T7, SIX6 (Homo sapiens, UniProt O95475 114-200, L143I).
T7 sequence: T1 sequence with L30I, I54L

Experiment [8] deals with T8, SIX6 (Homo sapiens, UniProt O95475 114-200, T165G).
T8 sequence: T1 sequence with T52G, I54L

Experiment [9] concerns the target T9, SIX6 (Homo sapiens, UniProt O95475 114-200, T139Q).
T9 sequence: T1 sequence with T26Q, I54L

In experiment [10] the target is T10, SIX6 (Homo sapiens, UniProt O95475 114-200, T165A).
T10 sequence: T1 sequence with T52A, I54L

Experiment [11] concerns the target T11, SIX6 (Homo sapiens, UniProt O95475 114-200, L167V).
T11 sequence: T1 sequence with I54V

Experiment [12] deals with T12, SIX6 (Homo sapiens, UniProt O95475 114-200).
T12 sequence: T1 sequence with I54L

Experiment [13] has as its target T13, SIX6 (Homo sapiens, UniProt O95475 114-200, T165I).
T13 sequence: T1 sequence with T52I, I54L

In experiment [14] the target is HOXA7 (Homo sapiens, UniProt P31268 116-202).
HOXA7 (Homo sapiens, UniProt P31268 116-202), sequence (P31268 116-202): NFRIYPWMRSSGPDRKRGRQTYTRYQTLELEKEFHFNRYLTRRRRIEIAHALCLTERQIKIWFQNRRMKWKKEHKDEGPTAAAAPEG
For experiment [15], the target named is HOXA7 (Homo sapiens, UniProt P31268 116-202, W177C).
HOXA7 (Homo sapiens, UniProt P31268 116-202, W177C), sequence (P31268 116-202 W177C): as the sequence (P31268 116-202) above, with W62C counted along it
Experiment [16] concerns the target HOXA4 (Homo sapiens, UniProt Q00056 201-287, W262R).
Experiment [17] addresses HOXC9 (Homo sapiens, UniProt P31274 178-260, K195R).
Experiment [18] addresses HOXA2 (Homo sapiens, UniProt O43364 129-215, R185T).
Experiment [19] deals with HOXA4 (Homo sapiens, UniProt Q00056 201-287, R217L).
HOXA4 (Homo sapiens, UniProt Q00056 201-287, R217L), sequence (Q00056 201-287 R217L): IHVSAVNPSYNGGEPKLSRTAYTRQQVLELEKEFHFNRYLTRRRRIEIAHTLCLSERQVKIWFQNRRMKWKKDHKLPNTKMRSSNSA
Experiment [20] concerns the target HOXC9 (Homo sapiens, UniProt P31274 178-260).
In experiment [21] the target is HOXC9 (Homo sapiens, UniProt P31274 178-260, R193K).
HOXC9 (Homo sapiens, UniProt P31274 178-260, R193K), sequence (P31274 178-260 R193K): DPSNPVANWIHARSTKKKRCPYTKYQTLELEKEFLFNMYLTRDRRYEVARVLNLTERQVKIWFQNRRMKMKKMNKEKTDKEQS
Experiment [22] concerns the target HOXA2 (Homo sapiens, UniProt O43364 129-215, R185K).
Experiment [23] concerns the target HOXA4 (Homo sapiens, UniProt Q00056 201-287).
The target of experiment [24] is HOXA2 (Homo sapiens, UniProt O43364 129-215, Y150S).
HOXA2 (Homo sapiens, UniProt O43364 129-215, Y150S), sequence (O43364 129-215 Y150S): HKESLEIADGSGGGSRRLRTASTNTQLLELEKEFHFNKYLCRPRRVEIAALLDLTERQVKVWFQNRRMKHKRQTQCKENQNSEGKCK
Experiment [25] addresses HOXA2 (Homo sapiens, UniProt O43364 129-215).
Experiment [26] concerns the target HOXC10 (Homo sapiens, UniProt Q9NYD6 254-340).
In experiment [27] the target is HOXC10 (Homo sapiens, UniProt Q9NYD6 254-340, K271E).
HOXC10 (Homo sapiens, UniProt Q9NYD6 254-340, K271E), sequence (Q9NYD6 254-340 K271E): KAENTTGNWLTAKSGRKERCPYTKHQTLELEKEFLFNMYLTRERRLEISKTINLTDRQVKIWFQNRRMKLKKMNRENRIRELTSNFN
Experiment [28] addresses HOXA4 (Homo sapiens, UniProt Q00056 201-287, W262F).
Experiment [29] concerns the target ALX4 (Homo sapiens, UniProt Q9H161 200-286).
For experiment [30], the target named is ALX4 (Homo sapiens, UniProt Q9H161 200-286, Q225E).
ALX4 (Homo sapiens, UniProt Q9H161 200-286, Q225E), sequence (Q9H161 200-286 Q225E): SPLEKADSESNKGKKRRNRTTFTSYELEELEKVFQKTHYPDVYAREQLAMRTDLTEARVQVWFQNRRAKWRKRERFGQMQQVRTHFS
The target of experiment [31] is HOXB6 (Homo sapiens, UniProt P17509 132-218, K202E).
HOXB6 (Homo sapiens, UniProt P17509 132-218, K202E), sequence (P17509 132-218 K202E): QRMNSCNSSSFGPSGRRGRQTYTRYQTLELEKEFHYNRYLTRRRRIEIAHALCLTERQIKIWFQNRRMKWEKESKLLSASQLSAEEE
The target of experiment [32] is ALX1 (Homo sapiens, UniProt Q15699 118-204, L144V).
ALX1 (Homo sapiens, UniProt Q15699 118-204, L144V), sequence (Q15699 118-204 L144V): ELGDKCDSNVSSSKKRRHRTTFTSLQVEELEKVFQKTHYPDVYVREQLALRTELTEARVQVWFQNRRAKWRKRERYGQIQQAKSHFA
Experiment [33] concerns the target ALX3 (Homo sapiens, UniProt O95076 139-225, N203Q).
Experiment [34] concerns the target ALX1 (Homo sapiens, UniProt Q15699 118-204, L144R).
The target in experiment [35] is ALX3 (Homo sapiens, UniProt O95076 139-225).
ALX3 (Homo sapiens, UniProt O95076 139-225), sequence (O95076 139-225): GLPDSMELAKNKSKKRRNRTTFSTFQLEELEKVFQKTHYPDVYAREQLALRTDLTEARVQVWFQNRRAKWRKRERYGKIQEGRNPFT
In experiment [36] the target is ALX3 (Homo sapiens, UniProt O95076 139-225, L168Q).
ALX3 (Homo sapiens, UniProt O95076 139-225, L168Q), sequence (O95076 139-225 L168Q): as the sequence (O95076 139-225) above, with L30Q counted along it
Experiment [37] deals with HOXC9 (Homo sapiens, UniProt P31274 178-260, R222W).
HOXC9 (Homo sapiens, UniProt P31274 178-260, R222W), sequence (P31274 178-260 R222W): as the sequence (P31274 178-260 R193K) above, with K16R, R45W counted along it
Experiment [38] addresses ALX3 (Homo sapiens, UniProt O95076 139-225, L168V).
Experiment [39] concerns the target ALX1 (Homo sapiens, UniProt Q15699 118-204).
In experiment [40] the target is ALX3 (Homo sapiens, UniProt O95076 139-225, N203S).
ALX3 (Homo sapiens, UniProt O95076 139-225, N203S), sequence (O95076 139-225 N203S): as the sequence (O95076 139-225) above, with N65S counted along it
Experiment [41] deals with HOXB6 (Homo sapiens, UniProt P17509 132-218).
HOXB6 (Homo sapiens, UniProt P17509 132-218), sequence (P17509 132-218): as the sequence (P17509 132-218 K202E) above, with E71K counted along it

Where a chain is given by its changes, count along the chain named.

HOXA4 (Homo sapiens, UniProt Q00056 201-287, W262F), sequence (Q00056 201-287 W262F): as the sequence (Q00056 201-287 R217L) above, with L17R, W62F counted along it
HOXA4 (Homo sapiens, UniProt Q00056 201-287, W262R), sequence (Q00056 201-287 W262R): as the sequence (Q00056 201-287 R217L) above, with L17R, W62R counted along it
HOXA4 (Homo sapiens, UniProt Q00056 201-287), sequence (Q00056 201-287): as the sequence (Q00056 201-287 R217L) above, with L17R counted along it
HOXC10 (Homo sapiens, UniProt Q9NYD6 254-340), sequence (Q9NYD6 254-340): as the sequence (Q9NYD6 254-340 K271E) above, with E18K counted along it
HOXC9 (Homo sapiens, UniProt P31274 178-260, K195R), sequence (P31274 178-260 K195R): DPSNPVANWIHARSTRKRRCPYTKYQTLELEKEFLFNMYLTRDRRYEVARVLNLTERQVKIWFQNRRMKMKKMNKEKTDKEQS
HOXC9 (Homo sapiens, UniProt P31274 178-260), sequence (P31274 178-260): as the sequence (P31274 178-260 R193K) above, with K16R counted along it
ALX3 (Homo sapiens, UniProt O95076 139-225, L168V), sequence (O95076 139-225 L168V): as the sequence (O95076 139-225) above, with L30V counted along it
HOXA2 (Homo sapiens, UniProt O43364 129-215), sequence (O43364 129-215): as the sequence (O43364 129-215 Y150S) above, with S22Y counted along it
ALX1 (Homo sapiens, UniProt Q15699 118-204, L144R), sequence (Q15699 118-204 L144R): as the sequence (Q15699 118-204 L144V) above, with V27R counted along it
ALX4 (Homo sapiens, UniProt Q9H161 200-286), sequence (Q9H161 200-286): as the sequence (Q9H161 200-286 Q225E) above, with E26Q counted along it
HOXA2 (Homo sapiens, UniProt O43364 129-215, R185K), sequence (O43364 129-215 R185K): as the sequence (O43364 129-215 Y150S) above, with S22Y, R57K counted along it
ALX3 (Homo sapiens, UniProt O95076 139-225, N203Q), sequence (O95076 139-225 N203Q): as the sequence (O95076 139-225) above, with N65Q counted along it
HOXA2 (Homo sapiens, UniProt O43364 129-215, R185T), sequence (O43364 129-215 R185T): as the sequence (O43364 129-215 Y150S) above, with S22Y, R57T counted along it
ALX1 (Homo sapiens, UniProt Q15699 118-204), sequence (Q15699 118-204): as the sequence (Q15699 118-204 L144V) above, with V27L counted along it

For the sequence AGTTCGGG, the binding signal with SIX6 [1] was 8.99 upbm affinity estimate (log intensity, higher = more binding, comparable within an allelic series); in the experiment with SIX6 [2], 9 upbm affinity estimate (log intensity, higher = more binding, comparable within an allelic series); with SIX6 [3], 8.96 upbm affinity estimate (log intensity, higher = more binding, comparable within an allelic series); with SIX6 [4] it was 9.14 upbm affinity estimate (log intensity, higher = more binding, comparable within an allelic series); with SIX6 [5], 9.03 upbm affinity estimate (log intensity, higher = more binding, comparable within an allelic series); in the experiment with SIX6 [6] it was 9.18 upbm affinity estimate (log intensity, higher = more binding, comparable within an allelic series). In addition, the binding signal is 9.05 upbm affinity estimate (log intensity, higher = more binding, comparable within an allelic series) with SIX6 [7]; 9.12 upbm affinity estimate (log intensity, higher = more binding, comparable within an allelic series) with SIX6 [8]; 9.14 upbm affinity estimate (log intensity, higher = more binding, comparable within an allelic series) in the experiment with SIX6 [9]; 8.95 upbm affinity estimate (log intensity, higher = more binding, comparable within an allelic series) with SIX6 [10]; 8.74 upbm affinity estimate (log intensity, higher = more binding, comparable within an allelic series) in the experiment with SIX6 [11]; 9.05 upbm affinity estimate (log intensity, higher = more binding, comparable within an allelic series) with SIX6 [12]. In addition, the binding signal in the experiment with SIX6 [13] is 8.91 upbm affinity estimate (log intensity, higher = more binding, comparable within an allelic series).

As to AATACGAT, the binding signal is 9.45 upbm affinity estimate (log intensity, higher = more binding, comparable within an allelic series) with HOXA7 [14] and 8.84 upbm affinity estimate (log intensity, higher = more binding, comparable within an allelic series) in the experiment with HOXA7 [15].

On to ATGAATGA, for which the binding signal in the experiment with HOXA4 [16] was 10.2 upbm affinity estimate (log intensity, higher = more binding, comparable within an allelic series); with HOXC9 [17] it was 11.2 upbm affinity estimate (log intensity, higher = more binding, comparable within an allelic series); in the experiment with HOXA2 [18], 9.4 upbm affinity estimate (log intensity, higher = more binding, comparable within an allelic series); with HOXA4 [19] it was 11.1 upbm affinity estimate (log intensity, higher = more binding, comparable within an allelic series); with HOXC9 [20] it was 11 upbm affinity estimate (log intensity, higher = more binding, comparable within an allelic series); with HOXC9 [21], 11.2 upbm affinity estimate (log intensity, higher = more binding, comparable within an allelic series). For the same sequence, the binding signal with HOXA2 [22] is 11.9 upbm affinity estimate (log intensity, higher = more binding, comparable within an allelic series); with HOXA4 [23], 11.5 upbm affinity estimate (log intensity, higher = more binding, comparable within an allelic series); with HOXA2 [24], 10.9 upbm affinity estimate (log intensity, higher = more binding, comparable within an allelic series); with HOXA2 [25], 9.56 upbm affinity estimate (log intensity, higher = more binding, comparable within an allelic series).

As to GCCAAGCC, the binding signal with HOXA4 [16] is 9.84 upbm affinity estimate (log intensity, higher = more binding, comparable within an allelic series); in the experiment with HOXC10 [26], 10.1 upbm affinity estimate (log intensity, higher = more binding, comparable within an allelic series); with HOXA4 [19] it was 9.8 upbm affinity estimate (log intensity, higher = more binding, comparable within an allelic series); with HOXA4 [23], 9.92 upbm affinity estimate (log intensity, higher = more binding, comparable within an allelic series); with HOXC10 [27], 10 upbm affinity estimate (log intensity, higher = more binding, comparable within an allelic series); with HOXA4 [28], 9.89 upbm affinity estimate (log intensity, higher = more binding, comparable within an allelic series).

As to CCCGAAGG, the binding signal with HOXA4 [16] is 9.83 upbm affinity estimate (log intensity, higher = more binding, comparable within an allelic series); with HOXC10 [26] it was 9.96 upbm affinity estimate (log intensity, higher = more binding, comparable within an allelic series); with ALX4 [29] it was 7.8 upbm affinity estimate (log intensity, higher = more binding, comparable within an allelic series); in the experiment with ALX4 [30], 8.2 upbm affinity estimate (log intensity, higher = more binding, comparable within an allelic series); with HOXA4 [19], 9.81 upbm affinity estimate (log intensity, higher = more binding, comparable within an allelic series); with HOXA4 [23], 9.76 upbm affinity estimate (log intensity, higher = more binding, comparable within an allelic series). Also, the binding signal in the experiment with HOXC10 [27] was 9.97 upbm affinity estimate (log intensity, higher = more binding, comparable within an allelic series); with HOXA4 [28], 9.93 upbm affinity estimate (log intensity, higher = more binding, comparable within an allelic series).

In the case of CCGGACGG, the binding signal was 9.78 upbm affinity estimate (log intensity, higher = more binding, comparable within an allelic series) in the experiment with HOXA4 [16]; 9.56 upbm affinity estimate (log intensity, higher = more binding, comparable within an allelic series) in the experiment with HOXC9 [17]; 8.96 upbm affinity estimate (log intensity, higher = more binding, comparable within an allelic series) with HOXB6 [31]; 9.81 upbm affinity estimate (log intensity, higher = more binding, comparable within an allelic series) with HOXA4 [19]; 9.65 upbm affinity estimate (log intensity, higher = more binding, comparable within an allelic series) in the experiment with HOXC9 [20]; 6.5 upbm affinity estimate (log intensity, higher = more binding, comparable within an allelic series) with ALX1 [32]. Moreover, the binding signal in the experiment with ALX3 [33] was 7.77 upbm affinity estimate (log intensity, higher = more binding, comparable within an allelic series); in the experiment with HOXC9 [21], 9.6 upbm affinity estimate (log intensity, higher = more binding, comparable within an allelic series); in the experiment with ALX1 [34], 6.53 upbm affinity estimate (log intensity, higher = more binding, comparable within an allelic series); in the experiment with HOXA4 [23] it was 9.9 upbm affinity estimate (log intensity, higher = more binding, comparable within an allelic series); with ALX3 [35], 7.87 upbm affinity estimate (log intensity, higher = more binding, comparable within an allelic series); with ALX3 [36], 7.82 upbm affinity estimate (log intensity, higher = more binding, comparable within an allelic series). For the same sequence, the binding signal in the experiment with HOXC9 [37] is 9.76 upbm affinity estimate (log intensity, higher = more binding, comparable within an allelic series); with ALX3 [38] it was 7.73 upbm affinity estimate (log intensity, higher = more binding, comparable within an allelic series); in the experiment with ALX1 [39], 6.67 upbm affinity estimate (log intensity, higher = more binding, comparable within an allelic series); with HOXA4 [28], 9.82 upbm affinity estimate (log intensity, higher = more binding, comparable within an allelic series); in the experiment with ALX3 [40], 7.72 upbm affinity estimate (log intensity, higher = more binding, comparable within an allelic series); with HOXB6 [41], 9.05 upbm affinity estimate (log intensity, higher = more binding, comparable within an allelic series).

For the sequence GATCCCCC, the binding signal in the experiment with HOXA4 [16] is 9.9 upbm affinity estimate (log intensity, higher = more binding, comparable within an allelic series); in the experiment with SIX6 [4] it was 9.3 upbm affinity estimate (log intensity, higher = more binding, comparable within an allelic series); in the experiment with HOXA4 [19], 9.87 upbm affinity estimate (log intensity, higher = more binding, comparable within an allelic series); in the experiment with SIX6 [9] it was 11.1 upbm affinity estimate (log intensity, higher = more binding, comparable within an allelic series); with HOXA4 [23], 9.93 upbm affinity estimate (log intensity, higher = more binding, comparable within an allelic series); in the experiment with HOXA4 [28], 9.82 upbm affinity estimate (log intensity, higher = more binding, comparable within an allelic series).
